From the supplement of paper PMC12636033
± gives the standard deviation of the averaged measurements. In all, about 33,000 sequences were measured (“E-score (rank enrichment, -0.5 to 0.5)”: median about -0.0043, highest 2% from about 0.24 on). This is one part of a sample in which the highest values are shown more often than they occur.

The sequences below were run on 2Sp-muMax20 (muMax20 with two 2,6-bis(methyl)pyridine Cys staples) (assay: PBM 8-mer E-score (E-score (rank enrichment, -0.5 to 0.5)); higher = stronger preferential binding).
Protocol: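 Protein binding microarray (universal PBM chip covering all 10-mers in fixed probe flanks) with chemically synthesized human Max(13-93) bHLH-LZ analogs (not full-length Max) bearing noncanonical residues (hArg, Tha, Aib, Nle at 65) and aromatic Cys staples. Read-out per 8-mer (and its reverse complement): E-score (rank-based enrichment, -0.5 to 0.5) and Z-score of median probe intensity.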

Compared with GAATAATA, GTATAATA is higher in “PBM 8-mer E-score” value: 0.0134 ± 0.025 for the first, 0.26 ± 0.018 for the second.

Going from ATATAATA to GTATAAGA, the “PBM 8-mer E-score” value falls from 0.244 ± 0.015 to 0.171 ± 0.024.

Compared with GCGACCCA, TAACTAGA is higher in “PBM 8-mer E-score” value: -0.125 ± 0.0022 for the first, 0.216 ± 0.032 for the second.

TAAATTGA and ACTACACG are within error of each other in “PBM 8-mer E-score” value: 0.123 ± 0.068 for the first, 0.134 ± 0.1 for the second.

Compared with TCTATACA, ACTACACA is higher in “PBM 8-mer E-score” value: 0.111 ± 0.0021 for the first, 0.317 ± 0.02 for the second.

AATATACT and TATATACA are within error of each other in “PBM 8-mer E-score” value: 0.0855 ± 0.0041 for the first, 0.11 ± 0.072 for the second.

Going from GCTATACA to ACTATACA, the “PBM 8-mer E-score” value rises from 0.148 ± 0.0048 to 0.236 ± 0.052.

Going from AATATACA to CCTACACG, the “PBM 8-mer E-score” value falls from 0.272 ± 0.012 to -0.0918 ± 0.0064.

First: GAGGGCAA
Second: AATTGTGT
The “PBM 8-mer E-score” value of the first is lower: 0.00807 ± 0.048 for the first, 0.124 ± 0.015 for the second.

Going from ATGGCGTC to AATCTCAC, the “PBM 8-mer E-score” value rises from -0.112 ± 0.017 to -0.00554 ± 0.028.

First: GCACAACC
Second: CCACAACA
The “PBM 8-mer E-score” value of the first is lower: -0.26 ± 0.11 for the first, -0.0195 ± 0.008 for the second.

Going from GCACAACA to GATCGATA, the “PBM 8-mer E-score” value falls from 0.245 ± 0.044 to 0.0711 ± 0.063.

Compared with AATCGATA, TATCGATA is higher in “PBM 8-mer E-score” value: 0.122 ± 0.028 for the first, 0.28 ± 0.0074 for the second.

CGTAGTTC and ATGGTGCG are within error of each other in “PBM 8-mer E-score” value: -0.126 ± 0.036 for the first, -0.0695 ± 0.038 for the second.

Going from CATGGGCC to ATGGTAAT, the “PBM 8-mer E-score” value rises from -0.227 ± 0.033 to 0.0649 ± 0.056.

Compared with CCCGTAGA, GGCGGGGA is higher in “PBM 8-mer E-score” value: -0.219 ± 0.0027 for the first, 0.327 ± 0.0043 for the second.

Going from GGCGGGAA to CGCGGGGA, the “PBM 8-mer E-score” value falls from 0.0758 ± 0.012 to 0.00762 ± 0.0032.

First: GGGCGGGA
Second: CGGCGGGA
The “PBM 8-mer E-score” value of the first is higher: 0.302 ± 0.009 for the first, -0.183 ± 0.048 for the second.

Compared with AGGCGGGA, CGGGATAG is lower in “PBM 8-mer E-score” value: 0.0612 ± 0.085 for the first, -0.0726 ± 0.029 for the second.

Going from GATAATCC to TATAATCA, the “PBM 8-mer E-score” value rises from -0.0127 ± 0.051 to 0.248 ± 0.026.

Compared with AATAATCA, GATAATCA is higher in “PBM 8-mer E-score” value: 0.0327 ± 0.025 for the first, 0.291 ± 0.0043 for the second.

GATAATAA and CATAATCA are within error of each other in “PBM 8-mer E-score” value: 0.161 ± 0.11 for the first, 0.122 ± 0.058 for the second.

CTCCTGCA and ACCAGCGA are within error of each other in “PBM 8-mer E-score” value: -0.0859 ± 0.085 for the first, -0.0875 ± 0.13 for the second.

Going from AGTGCCCG to CGGGCCCG, the “PBM 8-mer E-score” value rises from -0.183 ± 0.011 to -0.0343 ± 0.1.

First: ACCTTCAG
Second: CAAACGGC
The “PBM 8-mer E-score” value of the first is higher: 0.0376 ± 0.011 for the first, -0.18938 ± 4.9e-05 for the second.

AAACGGCC and AAAACGGC are within error of each other in “PBM 8-mer E-score” value: 0.2844 ± 0.0015 for the first, 0.295 ± 0.024 for the second.

Compared with AAACGGCT, CAACGGCC is lower in “PBM 8-mer E-score” value: -0.108 ± 0.055 for the first, -0.302 ± 0.033 for the second.

Going from GAAACGGC to GTATCTCA, the “PBM 8-mer E-score” value rises from -0.0635 ± 0.06 to 0.17 ± 0.075.

CAACCTCC and GAAGTGTA are within error of each other in “PBM 8-mer E-score” value: -0.00017 ± 0.065 for the first, -0.0146 ± 0.06 for the second.

Going from ATGGCTGG to TATGTCAA, the “PBM 8-mer E-score” value rises from -0.00368 ± 0.018 to 0.224 ± 0.067.

AGTGGTAA and AGTATATC are within error of each other in “PBM 8-mer E-score” value: 0.0408 ± 0.025 for the first, -0.0248 ± 0.067 for the second.

Going from ATTATATA to CCTATATC, the “PBM 8-mer E-score” value falls from 0.199 ± 0.014 to -0.0131 ± 0.064.

ACTATCTC and CGTATCTA are within error of each other in “PBM 8-mer E-score” value: -0.108 ± 0.18 for the first, 0.000215 ± 0.053 for the second.

First: AGTATCTA
Second: ATTATATG
The “PBM 8-mer E-score” value of the first is higher: 0.3 ± 0.034 for the first, 0.198 ± 0.017 for the second.

Going from AGTATATG to ACTATATC, the “PBM 8-mer E-score” value rises from 0.125 ± 0.12 to 0.302 ± 0.055.

AGTATATA and ATTATATC are within error of each other in “PBM 8-mer E-score” value: 0.273 ± 0.03 for the first, 0.243 ± 0.051 for the second.

GGTATCTA and CGCGCTGA are within error of each other in “PBM 8-mer E-score” value: -0.00749 ± 0.008 for the first, 0.00249 ± 0.09 for the second.

CATGCAGG and CCTAGTTA are within error of each other in “PBM 8-mer E-score” value: 0.0699 ± 0.036 for the first, 0.0579 ± 0.045 for the second.

CGTGGGTC and CCCAAACC are within error of each other in “PBM 8-mer E-score” value: 0.00478 ± 0.056 for the first, 0.0283 ± 0.012 for the second.

AGTGCAAA and GTGTGGCA are within error of each other in “PBM 8-mer E-score” value: -0.0314 ± 0.044 for the first, 0.0191 ± 0.059 for the second.

First: GAAGCCGA
Second: CGATCCTC
The “PBM 8-mer E-score” value of the first is lower: -0.13 ± 0.0099 for the first, -0.0245 ± 0.032 for the second.

GCGCAAAC and GCGTAGGA are within error of each other in “PBM 8-mer E-score” value: 0.11 ± 0.026 for the first, 0.112 ± 0.03 for the second.

Compared with ATGCTTGG, ACTATATA is higher in “PBM 8-mer E-score” value: 0.102 ± 0.0062 for the first, 0.254 ± 0.018 for the second.
